Test results reported in the supplement of paper PMC9950053.
Counter-ions that a name gives are not always drawn.

The molecules below were run on Danio rerio larvae (5 dpf) (assay: excitability (activity period 17 minus period 16, 1-s interval sound) minus DMSO control (percentage points); higher = more acoustic excitability than DMSO larvae). Details: 10 µM; exposure time: 3 h pre-incubation + 3 h imaging.
Protocol: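 Wild-type 5 dpf zebrafish larvae (n=48 per drug, 96-well plates, 28.5 °C) were exposed to Tocris FDA-approved library compounds at 10 µM (0.1% DMSO) for 3 h before and 3 h during imaging. Images were taken every 6 s during visual and acoustic stimuli, and larvae were tracked with Z-LaP Tracker. Each measure is the treated-group mean minus the DMSO control mean (n=844), in percentage points. This mapping covers compounds with 5-character plate codes.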

Compared with `CCc1nc(N)nc(N)c1-c1ccc(Cl)cc1` [Pyrimethamine], `O=C(O)C[C@H](O)C[C@H](O)/C=C/c1c(C2CC2)nc2ccccc2c1-c1ccc(F)cc1` [Pitavastatin calcium] is lower in excitability: 6.57 for the first, -1.16 for the second.

First: O=C1CCc2ccc(OCCCCN3CCN(c4cccc(Cl)c4Cl)CC3)cc2N1 [Aripiprazole]
Second: O=c1n(CCCN2CCN(c3cccc(Cl)c3)CC2)nc2ccccn12 [Trazodone hydrochloride]
The excitability of the first is lower: 16.5 for the first, 20.3 for the second.

Going from `CC(=O)Nc1ccc(O)cc1` [Acetaminophen] to `CNC(=O)c1cc(Oc2ccc(NC(=O)Nc3ccc(Cl)c(C(F)(F)F)c3)cc2)ccn1` [Sorafenib], the excitability rises from -1.73 to 13.1.

First: COc1ccccc1OCC(O)CN1CCN(CC(=O)Nc2c(C)cccc2C)CC1 (configuration not stated) [Ranolazine dihydrochloride]
Second: COc1cc(N)c(Cl)cc1C(=O)NC1CCN(CCCOc2ccc(F)cc2)CC1OC (configuration not stated) [Cisapride]
The excitability of the first is lower: 4.28 for the first, 18.5 for the second.

Compared with `NC(=O)OCC(COC(N)=O)c1ccccc1` [Felbamate], `CC(=O)Oc1cc2c(s1)CCN(C(C(=O)C1CC1)c1ccccc1F)C2` (configuration not stated) [Prasugrel] is higher in excitability: -3.94 for the first, 5.89 for the second.

Going from `C#CCN[C@@H]1CCc2ccccc21` [Rasagiline mesylate] to `CN[C@H]1CC[C@@H](c2ccc(Cl)c(Cl)c2)c2ccccc21` [Sertraline hydrochloride], the excitability rises from -0.121 to 10.4.

First: CN(C)CCc1c[nH]c2ccc(C[C@H]3COC(=O)N3)cc12 [Zolmitriptan]
Second: CNS(=O)(=O)Cc1ccc2[nH]cc(CCN(C)C)c2c1 [Sumatriptan succinate]
The excitability of the first is higher: 4.24 for the first, -4.97 for the second.

Going from `CCCCCCCN(CC)CCCC(O)c1ccc(NS(C)(=O)=O)cc1` (configuration not stated) [Ibutilide hemifumarate] to `OCc1cc(C(O)CNCCCCCCOCCCCc2ccccc2)ccc1O` (configuration not stated) [Salmeterol xinafoate], the excitability falls from 13.3 to 13.1.

First: OCCN1C[C@H](O)[C@@H](O)[C@H](O)[C@H]1CO [Miglitol]
Second: C[C@H]1O[C@H](O[C@H]2[C@H](O)[C@@H](O)[C@@H](O[C@H]3[C@H](O)[C@@H](O)C(O)O[C@@H]3CO)O[C@@H]2CO)[C@H](O)[C@@H](O)[C@@H]1N[C@H]1C=C(CO)[C@@H](O)[C@H](O)[C@H]1O (some centres not stated) [Acarbose]
The excitability of the first is higher: 4.04 for the first, -4.36 for the second.

Going from `COc1cc2nccc(Oc3ccc(NC(=O)C4(C(=O)Nc5ccc(F)cc5)CC4)cc3)c2cc1OC` to `COc1ccccc1Oc1c(NS(=O)(=O)c2ccc(C(C)(C)C)cc2)nc(-c2ncccn2)nc1OCCO` [Bosentan], the excitability falls from 16.9 to -2.37.

Going from `CCCC1O[C@@H]2C[C@H]3[C@@H]4CCC5=CC(=O)C=C[C@]5(C)[C@H]4[C@@H](O)C[C@]3(C)[C@]2(C(=O)CO)O1` (some centres not stated) [Budesonide] to `C[C@@H]1C[C@H]2[C@@H]3CCC4=CC(=O)C=C[C@]4(C)[C@@]3(F)[C@@H](O)C[C@]2(C)[C@@]1(O)C(=O)CO` [Dexamethasone], the excitability falls from 1.14 to -4.14.

Going from `CC(C)OC(=O)C(C)(C)Oc1ccc(C(=O)c2ccc(Cl)cc2)cc1` [Fenofibrate] to `COCCc1ccc(OCC(O)CNC(C)C)cc1` (configuration not stated) [Metoprolol tartrate], the excitability falls from 4.72 to -6.24.

First: CC(C)(C(=O)O)c1ccc(C(O)CCCN2CCC(C(O)(c3ccccc3)c3ccccc3)CC2)cc1 (configuration not stated) [Fexofenadine hydrochloride]
Second: CC(C)COCC(CN(Cc1ccccc1)c1ccccc1)N1CCCC1 (configuration not stated) [Bepridil hydrochloride]
The excitability of the first is lower: -5.03 for the first, 14.7 for the second.

First: Cc1cc2c(s1)Nc1ccccc1N=C2N1CCN(C)CC1 [Olanzapine]
Second: CCCc1nn(C)c2c(=O)[nH]c(-c3cc(S(=O)(=O)N4CCN(C)CC4)ccc3OCC)nc12 [Sildenafil citrate]
The excitability of the first is lower: 2.72 for the first, 4.28 for the second.

First: NS(=O)(=O)c1cc2c(cc1Cl)NC(C1CC3C=CC1C3)NS2(=O)=O (configuration not stated) [Cyclothiazide]
Second: Clc1ccc2nsnc2c1NC1=NCCN1 [Tizanidine hydrochloride]
The excitability of the first is lower: 0.365 for the first, 6.39 for the second.

Compared with `N#Cc1ccc2[nH]cc(CCCCN3CCN(c4ccc5oc(C(N)=O)cc5c4)CC3)c2c1` [Vilazodone hydrochloride], `CNCc1ccc(-c2[nH]c3cc(F)cc4c3c2CCNC4=O)cc1` [Rucaparib camsylate] is lower in excitability: 17 for the first, 13.1 for the second.

Going from `CC[C@H]1OC(=O)[C@H](C)[C@@H](O[C@H]2C[C@@](C)(OC)[C@@H](O)[C@H](C)O2)[C@H](C)[C@@H](O[C@@H]2O[C@H](C)C[C@H](N(C)C)[C@H]2O)[C@](C)(O)C[C@@H](C)CN(C)[C@H](C)[C@@H](O)[C@]1(C)O` [Azithromycin] to `COc1cc([C@@H]2c3cc4c(cc3[C@@H](O[C@@H]3O[C@@H]5CO[C@@H](C)O[C@H]5[C@H](O)[C@H]3O)[C@H]3COC(=O)[C@H]23)OCO4)cc(OC)c1O` [Etoposide], the excitability falls from 15.8 to 9.95.

Going from `CN(C)C(=N)NC(=N)N` [Metformin hydrochloride] to `N#C[C@@H]1C[C@@H]2C[C@@H]2N1C(=O)[C@@H](N)C12CC3CC(CC(O)(C3)C1)C2` [Saxagliptin hydrochloride], the excitability falls from 6.55 to 2.14.

With `OC(c1cc(C(F)(F)F)nc2c(C(F)(F)F)cccc12)C1CCCCN1` (configuration not stated) [Mefloquine hydrochloride] the excitability was 13.3.
